A number with no mark means an inactive call. Active and inactive are the calls of the source. Unless noted, calls follow the shape of the dose curve; as a rule, active = well fitted curve in the direction sought with a large enough effect in the repeat runs; inconclusive = weak or mixed curves; inactive = no such curve, though single readings can be large; an effect the other way counts as inactive or inconclusive.

Experiment [1] in a line: qHTS assay to identify small molecule antagonists of the thyroid receptor (TR) signaling pathway (AID 743065). Also: series mostly up to about 70 µM; nearly all actives have a fitted effect of over 55% in size. A digest of the protocol:
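GH3.TRE-Luc rat pituitary cells carrying two TR response elements driving luciferase were plated for 4 h, given compound plus 1 nM T3 (final), and incubated 23.5 h at 37 C. ONE-Glo luminescence measured reporter inhibition; CellTiter-Fluor fluorescence tracked cytotoxicity.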
In general terms: Quantitative high-throughput screening tests each substance at several concentrations.

Experiment [2] concerns thyroid hormone receptor (rat, GH3 cells). The experiment can be described thus: qHTS assay to identify small molecule agonists of the thyroid receptor (TR) signaling pathway (AID 743066; calls by dose curve).
Experiment [3] in a line: qHTS assay to identify small molecule antagonists of the estrogen receptor alpha (ER-alpha) signaling pathway - cell viability counter screen (AID 743074; calls by dose curve;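 also: HEK293 cells carrying ER-alpha-UAS-bla reporter stimulated with 17beta-estradiol; nearly all actives have a fitted effect of over 45% in size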; also: potency is read from the fitted curve at half-maximal effect).
The nature of experiment [4]: qHTS assay to identify small molecule antagonists of the estrogen receptor alpha (ER-alpha) signaling pathway using the BG1 cell line - cell viability counter screen (AID 743081).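 Also: compound given together with 17beta-estradiol as the ER stimulus; series mostly up to about 70 µM; nearly all actives have a fitted effect of over 45% in size.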
The next experiment has as its target Aromatase (Homo sapiens) (UniProt P11511). The experiment can be described thus: qHTS assay to identify aromatase inhibitors (AID 743083). Also: series mostly up to about 70 µM; nearly all actives have a fitted effect of over 55% in size.
Experiment [5] is described as follows: qHTS assay to identify aromatase inhibitors - cell viability counter screen (AID 743084).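 Also: cells stimulated with testosterone during compound exposure; nearly all actives have a fitted effect of over 55% in size.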
In experiment [6] the target is Estrogen receptor (Homo sapiens) (UniProt P03372). The experiment can be described thus: qHTS assay to identify small molecule agonists of the estrogen receptor alpha (ER-alpha) signaling pathway (AID 743075; calls by dose curve;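 also: HEK293 GripTite cells with ER-alpha and UAS-driven beta-lactamase reporter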; also: potency is read from the fitted curve at half-maximal effect).
For experiment [7] the target is unchanged. The experiment can be described thus: qHTS assay to identify small molecule agonists of the estrogen receptor alpha (ER-alpha) signaling pathway using the BG1 cell line (AID 743079). Also: nearly all actives have a fitted effect of over 20% in size. Also: potency is read from the fitted curve at half-maximal effect.
The nature of experiment [8]: qHTS assay to identify small molecule antagonists of the estrogen receptor alpha (ER-alpha) signaling pathway using the BG1 cell line (AID 743080; calls by dose curve;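 also: BG1 cells stimulated with 17beta-estradiol alongside compound; series mostly up to about 70 µM; nearly all actives have a fitted effect of over 25% in size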). A digest of the protocol:
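Quantitative HTS on the Tox21 10K library: BG1 cells with endogenous ER-alpha and ERE-luciferase reporter, 17beta-estradiol stimulation, 21.5 h compound exposure, luminescence endpoint with parallel fluorescence cytotoxicity counter-read.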

For experiment [9], the target named is Estrogen receptor (Homo sapiens) (UniProt P03372). Put plainly: qHTS assay to identify small molecule antagonists of the estrogen receptor alpha (ER-alpha) signaling pathway (AID 743069; active = well fitted curve in the direction sought with a large enough effect in the signal ratio in the repeat runs, not every such curve was filed as active; inconclusive = weak or mixed curves, or effect the other way; inactive = no such curve, though single readings can be large or run the other way; the % refers to the signal ratio). A digest of the protocol: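 A 17beta-estradiol challenge was applied right after compound transfer to ER-alpha-UAS-bla HEK293 cells previously kept in charcoal-stripped serum. Plates stood 18 hr at 37C and 5% CO2; fluorescence was read following 2 hr FRET substrate loading at room temperature.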
% is scaled to controls: 0 for no effect and ±100 for the full control effect.

Chain of Estrogen receptor (Homo sapiens) (P03372 whole entry, looked up): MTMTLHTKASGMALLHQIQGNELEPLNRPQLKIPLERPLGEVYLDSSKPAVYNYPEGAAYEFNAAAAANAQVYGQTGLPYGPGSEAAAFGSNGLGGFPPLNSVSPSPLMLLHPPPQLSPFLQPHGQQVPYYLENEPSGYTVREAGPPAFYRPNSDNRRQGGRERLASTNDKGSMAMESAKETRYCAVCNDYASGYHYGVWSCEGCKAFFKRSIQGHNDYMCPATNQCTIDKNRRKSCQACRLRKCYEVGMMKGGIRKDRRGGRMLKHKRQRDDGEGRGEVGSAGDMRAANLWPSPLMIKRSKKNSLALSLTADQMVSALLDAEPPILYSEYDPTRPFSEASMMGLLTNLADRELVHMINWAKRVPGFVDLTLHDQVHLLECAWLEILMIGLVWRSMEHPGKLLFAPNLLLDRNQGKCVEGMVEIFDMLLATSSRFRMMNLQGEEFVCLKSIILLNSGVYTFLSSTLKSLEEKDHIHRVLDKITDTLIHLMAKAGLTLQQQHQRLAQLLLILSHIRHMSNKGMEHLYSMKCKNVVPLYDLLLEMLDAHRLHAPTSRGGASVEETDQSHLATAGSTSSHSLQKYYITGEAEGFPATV
Chain of Aromatase (Homo sapiens) (P11511 whole entry, looked up): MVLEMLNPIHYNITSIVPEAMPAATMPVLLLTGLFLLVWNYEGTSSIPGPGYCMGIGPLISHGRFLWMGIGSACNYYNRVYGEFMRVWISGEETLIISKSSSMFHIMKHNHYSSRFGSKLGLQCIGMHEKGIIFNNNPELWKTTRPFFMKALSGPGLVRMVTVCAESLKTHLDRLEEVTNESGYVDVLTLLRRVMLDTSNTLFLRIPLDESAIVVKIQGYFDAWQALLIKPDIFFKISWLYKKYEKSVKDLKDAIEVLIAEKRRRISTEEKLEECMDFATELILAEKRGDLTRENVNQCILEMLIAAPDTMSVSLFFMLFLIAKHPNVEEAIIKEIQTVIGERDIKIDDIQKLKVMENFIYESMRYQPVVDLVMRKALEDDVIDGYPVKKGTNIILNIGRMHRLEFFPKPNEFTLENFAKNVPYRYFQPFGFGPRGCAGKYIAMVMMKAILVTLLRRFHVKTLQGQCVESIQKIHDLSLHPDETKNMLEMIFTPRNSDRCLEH

Regarding `c1cc2ccc3ccc4ccc5cccc6c(c1)c2c3c4c56`, the activity, negative = inhibition is 1.62% [at 3.79 µM] in experiment [1] and -7.29% [at 3.79 µM] in the experiment with Aromatase (Homo sapiens). The activation in [2] is 1% [at 3.63 µM]. Further, in [3], the activity, negative = cytotoxicity is 7.3% [at 3.02 µM]. Also, the activity change, negative = cytotoxicity in [4] was 17.4% [at 3.79 µM]; in [5] it was 7.94% [at 3.79 µM].

On to `O=C(O)P(=O)(O)O`, for which the Potency result (in [1]; in [2]; in [3]; with Aromatase (Homo sapiens)) was “inactive” throughout. The compound was called inactive in [4] and in experiment [5].

Take `Cc1ccc2cccnc2c1`: the Potency result in experiment [1], in experiment [2], in experiment [3], in [6], in [7] and in experiment [8] was “inactive” each time. The Potency entry in the experiment with Aromatase (Homo sapiens) is “inactive”. The call in experiment [4] and in experiment [5] was inactive.

Regarding `Cc1ccc(OC(=O)CC(C)C)cc1`, the Potency entry in experiment [1], in [2], in [3], in [6], in experiment [7] and in experiment [8] was “inactive” in each case. The Potency result with Aromatase (Homo sapiens) was “inactive”. Also, the result in experiment [4] and in experiment [5] was inactive.

Turning to `CC(C)(C)C(=O)NCCCC(=O)O`, the Potency entry in experiment [1], in experiment [2], in [3], in [6], in experiment [7] and in [8] was “inactive” throughout. Further, the Potency entry with Aromatase (Homo sapiens) was “inactive”. For the same compound, the outcome in experiment [4] and in experiment [5] was inactive.

`CC(C)CC(O)Cc1ccccc1` (stereo not given): the Potency entry (in [1]; in [2]; in experiment [3]; in experiment [6]; in experiment [8]; with Aromatase (Homo sapiens)) was “inactive” in each case. The result in experiment [4] was inactive.

As for `O=C(O)Cc1ccccc1Oc1ccc(Cl)cc1Cl`, the Potency result in experiment [1], in experiment [2], in experiment [3], in experiment [6], in experiment [7] and in experiment [8] was “inactive” each time. In addition, the Potency entry with Aromatase (Homo sapiens) is “inactive”. For the same compound, the compound was classed as inactive in experiment [4] and in experiment [5].

Consider `N[C@H]1C(O)O[C@H](CO)[C@@H](O)[C@@H]1O` (stereo not given in full), for which the Potency result (in [1]; in experiment [2]; in experiment [3]; in experiment [6]; in [8]; with Aromatase (Homo sapiens)) was “inactive” each time. Moreover, in [7], the Potency was 0.531 µM (active). The result in experiment [4] and in experiment [5] was inactive.

For `O=Cc1ccc(C(=O)O)cc1`, the Potency result in experiment [1], in experiment [2], in [3], in experiment [6], in experiment [7] and in [8] was “inactive” in each case. In the experiment with Aromatase (Homo sapiens), the Potency entry is “inactive”. Besides, the call in experiment [4] and in experiment [5] was inactive.

For `CC(CN1CC(=O)NC(=O)C1)N1CC(=O)NC(=O)C1` (stereo not given), the Potency entry (in experiment [1]; in experiment [2]; in experiment [3]; in experiment [6]; in experiment [7]; in the experiment with Aromatase (Homo sapiens)) was “inactive” in each case. In addition, in experiment [4], the outcome was inactive.

Take `CCCCCC(=O)CC`: the Potency entry (in experiment [1]; in experiment [2]; in experiment [3]; with Aromatase (Homo sapiens)) was “inactive” in each case. Moreover, the outcome in experiment [4] and in [5] was inactive.

`CCOC(=O)c1ccc(N(C)C)cc1`: the Potency entry (in [1]; in experiment [2]; in experiment [3]; in [6]; with Aromatase (Homo sapiens)) was “inactive” in each case. Moreover, the Potency in [7] is 54.5 µM (active). Besides, the call in experiment [4] and in experiment [5] was inactive.

Regarding `C=CC(=O)OCCOCCOCC`, the Potency entry (in [1]; in [2]; in [3]; in the experiment with Aromatase (Homo sapiens)) was “inactive” throughout. The outcome in [4] was inactive.

As for `Cc1cc(N)no1`, the Potency result in experiment [1], in [2] and in [3] was “inactive” in each case. In addition, the result in experiment [4] was inactive.

`O=C1c2ccccc2C(=O)N1CO`: the Potency entry in experiment [1], in experiment [2], in experiment [3], in experiment [6], in [7] and in experiment [8] was “inactive” in each case. For the same compound, in the experiment with Aromatase (Homo sapiens), the Potency result was “inactive”. Besides, the result in [4] and in experiment [5] was inactive.

As to `CC12CCCC=C1C(=O)OC2=O` (stereo not given), the Potency result (in [1]; in [2]; in [3]; with Aromatase (Homo sapiens)) was “inactive” in each case. The call in experiment [4] and in experiment [5] was inactive.

As for `Cc1nnc(C(=O)NC(C)(C)c2nc(C(=O)NCc3ccc(F)cc3)c(O)c(=O)n2C)o1`, the Potency entry in experiment [1], in [2] and in experiment [3] was “inactive” each time. In addition, the compound was called inactive in experiment [4].

`O=C(c1ccccc1)c1cccc(O)c1`: the Potency result (in [1]; in experiment [2]; in experiment [3]; with Aromatase (Homo sapiens)) was “inactive” each time. The Potency is 49.7 µM [inconclusive] (active) in experiment [6] and 15.6 µM (active) in experiment [7]. Besides, the result in [4] and in experiment [5] was inactive.

For `CCN1CCN(C(=O)N[C@@H](C(=O)N[C@@H]2C(=O)N3[C@@H]2SC(C)(C)[C@H]3C(=O)O)c2ccccc2)C(=O)C1=O`, the Potency entry in [6], in [7] and in experiment [8] was “inactive” throughout.

Regarding `CCCOc1ccc(C(=O)OCCN(CC)CC)cc1N`, the Potency entry (in experiment [2]; in experiment [3]; with Aromatase (Homo sapiens)) was “inactive” in each case. The result in experiment [5] was inactive.

Take `CC(C)c1cc(C(C)C)cc(C(C)C)c1`: the call in experiment [9], in [4] and in experiment [5] was inactive. Moreover, the Potency result (in experiment [3]; in experiment [6]; in [7]; in [8]; with Aromatase (Homo sapiens)) was “inactive” each time.

In the case of `O=C1CC2(CCCC2)CC(=O)N1CCNCC1COc2ccccc2O1` (stereo not given), the Potency entry (in experiment [2]; in the experiment with Aromatase (Homo sapiens)) was “inactive” in each case. In [3], the Potency is 21.3 µM (active). Besides, the result in [4] was inactive.

For `CN1C(CCl)Nc2cc(Cl)c(S(N)(=O)=O)cc2S1(=O)=O` (stereo not given), the compound was classed as inactive in [9], in [4] and in experiment [5]. Also, the Potency result (in [3]; in [6]; in experiment [7]; in experiment [8]; with Aromatase (Homo sapiens)) was “inactive” throughout.

Turning to `O=c1[nH]c(=O)c2cn[nH]c2[nH]1`, the Potency result (in experiment [3]; with Aromatase (Homo sapiens)) was “inactive” throughout. The outcome in [4] and in [5] was inactive.

With `CCCCc1ccc(Cl)cc1`, the call in [9], in experiment [4] and in [5] was inactive. In addition, the Potency result (in experiment [3]; in experiment [6]; in experiment [7]; in experiment [8]; in the experiment with Aromatase (Homo sapiens)) was “inactive” in each case.

As for `CC(C)=CCC/C(C)=C\C#N`, the outcome in [9], in experiment [4] and in experiment [5] was inactive. Further, the Potency entry (in [3]; in experiment [6]; in experiment [7]; in experiment [8]; with Aromatase (Homo sapiens)) was “inactive” throughout.

For `CCCCN1C(=O)c2ccccc2C1=O`, the compound was classed as inactive in experiment [9], in experiment [4] and in experiment [5]. Also, the Potency result (in experiment [3]; in experiment [6]; in [7]; in [8]; in the experiment with Aromatase (Homo sapiens)) was “inactive” in each case.

The record behind these values is PubChem BioAssay (Tox21).
